HSF-1 act: HSF-1 activators, primary screen, NIH3T3-HGL cells, MG132 stress, luminescence, single point; 1.7% of 300,000 active; NIH3T3-HGL HSF-1 luciferase reporter, 8 h; 100% = twice DMSO control signal; activation, % at 9 µM;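 active means mean replicate activation of at least 50% with a set share of replicates each reaching 50%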
aDG glyco up: activators of alpha-DG glycosylation, primary screen, uHTS, Pro5-aDG cells, AlphaScreen. alpha-DG glycosylation AlphaScreen (IIH6); 0% Pro5, 100% B10-LARGE cell signal. activation, % at 10 µM. 0.22% of 360,000 active;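 active means activation of at least 8% versus controls, or a plate z-score of at least 8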;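 further: Pro5 are CHO cells carrying HIG-tagged alpha-DG that lacks glycosylation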
GC-B act: human GC-B receptor activators, primary screen, HEK293 GC-B cells, cGMP TR-FRET, EC30 CNP. Atrial natriuretic peptide receptor 2 (Homo sapiens), P20594. 0% at EC30 CNP, 100% saturating CNP. 0.11% of 370,000 active. activation, % at 10 µM;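 active means activation at 10 µM reaching about 35% in either raw or pattern-adjusted values, limit read from the data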
Target sequence (P20594 whole entry, looked up): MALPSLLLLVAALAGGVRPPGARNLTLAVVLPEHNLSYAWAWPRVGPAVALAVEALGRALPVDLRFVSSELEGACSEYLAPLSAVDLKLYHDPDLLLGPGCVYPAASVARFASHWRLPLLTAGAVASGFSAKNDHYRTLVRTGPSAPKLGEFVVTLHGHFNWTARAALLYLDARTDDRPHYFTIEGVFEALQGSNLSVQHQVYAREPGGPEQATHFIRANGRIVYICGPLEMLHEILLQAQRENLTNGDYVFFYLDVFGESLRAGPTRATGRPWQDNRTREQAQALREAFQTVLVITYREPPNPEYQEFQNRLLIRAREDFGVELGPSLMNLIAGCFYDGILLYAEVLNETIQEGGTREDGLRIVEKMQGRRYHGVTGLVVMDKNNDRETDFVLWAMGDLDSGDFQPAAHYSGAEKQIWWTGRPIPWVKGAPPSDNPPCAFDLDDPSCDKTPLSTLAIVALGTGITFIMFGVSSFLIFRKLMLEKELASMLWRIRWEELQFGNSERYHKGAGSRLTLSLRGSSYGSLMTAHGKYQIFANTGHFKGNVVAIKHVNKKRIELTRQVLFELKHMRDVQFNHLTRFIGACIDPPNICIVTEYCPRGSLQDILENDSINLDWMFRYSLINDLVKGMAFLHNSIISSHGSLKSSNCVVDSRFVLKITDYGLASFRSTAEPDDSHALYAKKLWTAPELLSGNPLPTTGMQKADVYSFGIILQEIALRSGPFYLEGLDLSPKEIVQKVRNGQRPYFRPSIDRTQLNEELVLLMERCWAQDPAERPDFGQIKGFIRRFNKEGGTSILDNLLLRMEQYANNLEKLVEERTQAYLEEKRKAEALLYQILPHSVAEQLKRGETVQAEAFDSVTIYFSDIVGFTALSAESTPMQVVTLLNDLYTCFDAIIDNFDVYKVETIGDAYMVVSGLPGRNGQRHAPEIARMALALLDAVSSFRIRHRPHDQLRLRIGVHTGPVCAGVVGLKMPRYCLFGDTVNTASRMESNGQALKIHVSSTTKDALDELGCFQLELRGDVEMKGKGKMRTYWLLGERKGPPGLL
Dyrk1A ADPGlo: rat Dyrk1A kinase inhibitors, primary screen, biochemical, single point, plate reader | ADP-Glo luminescence, NFATc1 peptide | inhibition, % at 12.5 µM | 0.43% of 310,000 active | AID 504441, 2011; in the data active means inhibition above about 50%
HSF1 inhib: HSF1 inhibitors in luciferase reporter cells, primary screen, cell-based, NIH3T3, luminescence. NIH3T3-HGL HSE-luciferase, MG132-induced, luminescence 8 h; stronger effect = lower value. activity change, negative = inhibition, % at 7.5 µM (by protocol). 0.77% of 300,000 active. AID 2098, 2009;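 active means more than half of replicate wells show activity change below -50%, luminescence cut by over half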;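 further: luciferase reports HSF-1 transcriptional activity via heat shock element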
GC-A act: GC-A stimulated cGMP production enhancers – HEK293 GC-A cells, cGMP TR-FRET, EC30 ANP, primary screen | 0% at EC30 ANP, 100% saturating ANP | activation, % at 10 µM | 0.14% of 370,000 active | Atrial natriuretic peptide receptor 1 (Homo sapiens), P16066; in the data active means activation above about 40%
Hits are given with their value; i = inactive; nt = not tested or not shown. An excerpt weighted towards active compounds, which were near 2.5% of everything screened.

SMILES	HSF-1 act	aDG glyco up	GC-B act	Dyrk1A ADPGlo	HSF1 inhib	GC-A act
O=[N+]([O-])c1cc(/C=N/Nc2nc(N3CCCCC3)nc(N3CCCCC3)n2)ccc1O	i	i	i	i	i	i
CCOC(=O)c1ccc(Nc2cnc3ccccc3n2)cc1	56	i	i	nt	i	i
OC(CN1c2ccccc2Sc2ccccc21)Cn1nnc2ccccc21 (stereo unspecified)	63.2	i	i	i	i	i
COc1cc(NC(=O)Cc2cccs2)ccc1-n1cnnn1	76	i	i	i	i	i
COc1cccc(C(C[N+](=O)[O-])c2c(C)[nH]n(-c3ccccc3)c2=O)c1 (stereo unspecified)	278	i	i	i	i	i
Cc1ccnc(Nc2nc(-c3ccc(F)cc3)cs2)c1	80	i	i	nt	i	i
Cc1cc(NCc2ccccn2)n2ncc(-c3ccccc3)c2n1	76	i	i	i	i	i
Cc1cnc(NC(=O)CSc2nnc(-c3ccccc3)o2)s1	61	i	i	i	i	i
CCOC(=O)c1c(-c2ccc(C)o2)csc1NC(=O)CSc1nncs1	95.5	i	i	i	i	i
Cc1cc(N2CCCC2=O)ccc1S(=O)(=O)Nc1c(C)nn(C)c1C	i	i	i	i	i	i
Cc1cc(NS(=O)(=O)c2cccs2)no1	i	i	i	i	i	i
Cc1ccc2[nH]c(=O)c(CN(C(=O)c3cccc([N+](=O)[O-])c3)C(C)C)cc2c1	i	i	i	i	-57	i
COc1cc2c(cc1OC)C(c1ccc(SC)cc1)CC(=O)N2 (stereo unspecified)	i	i	i	i	i	i
CC(=O)Nc1ccc(S(=O)(=O)NC2=C(N3CCN(c4ccc(F)cc4)CC3)C(=O)c3ccccc3C2=O)cc1	75	i	i	i	i	i
COc1ccc(-c2cc(-c3ccccc3)nc(=O)[nH]2)cc1	i	i	i	i	i	i
Cc1ccccc1Nc1nnc(SCc2cc([N+](=O)[O-])cc3c2OCOC3)s1	56	i	i	i	i	i
CC(C)(C)OC(=O)C[C@@H]1C/C=C\C[C@H](CC(=O)NCCO)C(=O)NC[C@H](c2ccccc2)OC1=O	nt	i	i	i	nt	i
COC(=O)c1c(N2C(=O)[C@H]3[C@@H](C2=O)[C@]2(C(=O)Nc4c(C)cccc42)N2CCC[C@@H]32)sc(C)c1C	i	i	i	i	-74	i
COc1ccc(N=c2sc3ccccc3n2C)cc1	55	i	i	i	i	i
CCC(C)c1ccccc1NC(=O)c1cc2cccc([N+](=O)[O-])c2[nH]1 (stereo unspecified)	i	i	i	nt	i	i
CC(=O)OCC(=O)Nc1ccc([N+](=O)[O-])cc1Cl	i	i	i	i	i	i
Cc1ccccc1Nc1nnc(SCC(=O)c2c(N)n(C)c(=O)n(C)c2=O)s1	i	i	i	nt	i	i
COc1ccc(C(NC(=O)c2cc(OC)ccc2OC)c2ccccc2)cc1 (stereo unspecified)	i	i	i	i	i	i
Cc1ccc(O)c(NC(=O)C2CCCCC2)c1	68.4	i	i	i	i	i
c1ccc(Nc2ncnc3sccc23)cc1	i	i	i	i	i	i
SMILES	HSF-1 act	aDG glyco up	GC-B act	Dyrk1A ADPGlo	HSF1 inhib	GC-A act
CCn1c(Cc2ccccc2)nnc1SCC(=O)Nc1ccccc1O	50.7	i	i	i	i	i
CC1=C(C(=O)OCCNC(=O)c2ccccc2O)C(c2ccccc2[N+](=O)[O-])C(C(=O)OCC2CCCO2)=C(C)N1 (stereo unspecified)	i	i	i	i	i	i
COc1ccc(COc2ccc3ccc(=O)oc3c2)cc1	i	i	i	i	i	i
Cc1ccc2sc(NC(=O)CN3C(=O)CCC3=O)nc2c1C	i	i	i	i	i	50
Cc1cc(-c2ccccc2)nc(SCC(=O)c2cccc([N+](=O)[O-])c2)n1	i	i	i	i	i	i
O=c1c2ccccc2nc(SCc2cc(F)cc3c2OCOC3)n1Cc1ccco1	i	i	i	i	i	i
CC(=Nc1ccccc1)C1=C(O)CCCC1=O	63	i	i	i	i	i
COc1ccc(OC)c(S(=O)(=O)ON2C(=O)c3ccccc3C2=O)c1	i	i	44	i	i	44
Cn1nc(N)c2c(-c3ccc(Cl)cc3)c(C#N)c(N)nc21	i	i	i	i	i	i
CCOC(=O)c1c(C)[nH]c(C(=O)Cn2nnc(-c3ccccc3Cl)n2)c1C	61	i	i	i	i	i
CC(=O)Nc1ccc(C(=O)OCCc2ccccc2)cc1	56	i	i	i	i	i
Cc1[nH]c(C)c(S(=O)(=O)N(Cc2ccccc2)C(C)C)c1C(=O)N1CCCC1	i	i	i	i	i	i
CSc1cc(-c2ccco2)oc1C(=O)c1ccco1	51	i	i	i	i	i
CC(C)(C)Nc1nc(SCc2ccccc2)nc(N2CCOCC2)n1	i	i	i	i	i	i
COc1c(Cl)cc(Cl)cc1/C=N/n1cnnc1	i	i	i	i	i	i
Cc1ccc(C(=O)NC(=S)Nc2cc(-c3nc4ccccc4s3)ccc2C)cc1	59	i	i	i	i	i
CC(=O)Nc1ccccc1	nt	i	i	i	nt	i
COc1ccc(-n2c(SCC(=O)Nc3cc(C)on3)nc3c([nH]c4ccccc43)c2=O)cc1	i	i	i	i	i	77
O=C(CS(=O)(=O)c1cn(Cc2ccc(Cl)cc2)c2ccccc12)N1CCCC1	i	i	i	i	i	i
Cc1ccc(-c2nnc(SCc3ccc([N+](=O)[O-])cc3)n2-c2ccccc2)cc1	nt	nt	i	nt	nt	i
O=C(Cn1ccccc1=O)c1ccc(Cl)cc1	i	i	i	i	i	i
CN(C)C(=N)c1n[nH]nc1SCc1ccc(Cl)c(Cl)c1	i	i	i	i	i	i
Oc1ccc(-c2csc(Nc3ccccn3)n2)cc1	63	i	i	i	i	i
CN(NC1OC(=O)c2ccccc21)c1ncc(Cl)cc1C(F)(F)F (stereo unspecified)	66	i	i	nt	i	i
Fc1ccc(-c2cc(C(F)(F)C(F)F)[nH]n2)cc1	i	i	i	nt	i	i
COc1ccc(C(=O)CSc2nc(C)cc(=O)[nH]2)cc1C	i	i	i	i	-76	i
CC(C)CCNc1c(-c2cccs2)nc2ccccn12	i	i	i	i	i	i
Cc1c(O)ccc2c(CC(=O)N[C@@H](Cc3ccc(O)cc3)C(=O)O)cc(=O)oc12	i	i	i	i	-70	i
O=C(O)c1cccc(N2C(=O)/C(=C/c3ccc([N+](=O)[O-])cc3)C=C2c2ccccc2)c1	i	i	i	i	-71.7	i
O=c1c2ccccc2nnn1COc1cccc2ccccc12	i	i	i	i	i	i
